These results are taken from PubChem BioAssay.

Structures are written as SMILES. Inconclusive results are not listed. Activity calls are given as the source filed them.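 The calls were made as follows, unless noted: active = viability at or below 10% of carrier control in both of two separate runs; inconclusive = viability at or below 10% in only one of the two runs; inactive = the rest.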

A short description of assay [1]: reducers of endogenous Her2 protein level, primary screen, SKBR3 breast tumor cells, AlphaScreen, ATP viability (AID 461;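 active = Her2 level under about 52% in both replicate screens, with viability over 70% of control, limit read from the data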;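 as to Her2 level: lower value means less Her2 protein in the cells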;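 as to viability: percent of carrier control wells set as 100% viability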). The conditions noted are these: 18-24 h, measured here: SKBR3 viability, ATP luminescence, at 10 µM. (In general: Alpha assays give light when donor and acceptor beads are brought close together.)
The target in assay [2] is Receptor tyrosine-protein kinase erbB-2 (Homo sapiens) (UniProt P04626). The assay is described as above. The settings on record: 18-24 h, at 10 µM, stronger effect = lower value.
Sequence of Receptor tyrosine-protein kinase erbB-2 (Homo sapiens) (P04626 whole entry, looked up): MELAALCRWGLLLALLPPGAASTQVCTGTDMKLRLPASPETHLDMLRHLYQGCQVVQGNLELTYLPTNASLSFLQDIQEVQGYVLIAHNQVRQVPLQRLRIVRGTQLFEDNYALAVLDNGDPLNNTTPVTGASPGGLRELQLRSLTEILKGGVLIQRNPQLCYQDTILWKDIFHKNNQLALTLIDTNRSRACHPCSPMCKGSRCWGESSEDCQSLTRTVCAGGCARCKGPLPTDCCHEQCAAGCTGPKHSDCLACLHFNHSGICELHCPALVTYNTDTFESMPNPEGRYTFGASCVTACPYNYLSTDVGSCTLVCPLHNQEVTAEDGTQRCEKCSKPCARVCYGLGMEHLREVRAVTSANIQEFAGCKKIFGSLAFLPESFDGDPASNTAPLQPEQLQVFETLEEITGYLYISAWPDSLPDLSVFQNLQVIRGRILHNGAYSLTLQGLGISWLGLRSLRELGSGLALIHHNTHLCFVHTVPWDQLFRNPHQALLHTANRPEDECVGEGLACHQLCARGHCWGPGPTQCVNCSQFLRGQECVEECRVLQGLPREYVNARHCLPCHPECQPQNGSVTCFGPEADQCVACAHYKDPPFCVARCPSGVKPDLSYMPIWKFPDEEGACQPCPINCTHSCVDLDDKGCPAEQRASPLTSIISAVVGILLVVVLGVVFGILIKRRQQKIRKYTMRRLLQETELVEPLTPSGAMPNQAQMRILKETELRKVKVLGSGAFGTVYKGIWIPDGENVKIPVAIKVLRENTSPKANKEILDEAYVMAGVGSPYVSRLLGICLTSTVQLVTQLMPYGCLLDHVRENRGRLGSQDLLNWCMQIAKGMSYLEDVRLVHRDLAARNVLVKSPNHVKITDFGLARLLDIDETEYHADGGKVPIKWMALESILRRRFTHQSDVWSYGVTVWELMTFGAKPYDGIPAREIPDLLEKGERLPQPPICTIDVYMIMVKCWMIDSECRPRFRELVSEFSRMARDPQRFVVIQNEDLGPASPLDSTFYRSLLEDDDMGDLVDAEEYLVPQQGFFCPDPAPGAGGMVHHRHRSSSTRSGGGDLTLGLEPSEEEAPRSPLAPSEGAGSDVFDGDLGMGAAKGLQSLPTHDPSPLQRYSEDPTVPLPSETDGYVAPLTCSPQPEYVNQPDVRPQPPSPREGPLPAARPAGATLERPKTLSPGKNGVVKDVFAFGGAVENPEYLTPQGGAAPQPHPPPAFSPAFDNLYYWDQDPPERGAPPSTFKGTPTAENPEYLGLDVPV
A short description of assay [3]: SK-BR-3 cell growth inhibitors, pilot screen, 24 h, human (AID 572).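 Also: compound exposure lasted between 18 and 24 h rather than exactly 24 h; 100% = carrier-treated control wells.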 The conditions noted are these: SK-BR-3 viability, CellTiter-Glo luminescence, at 10 µM, stronger effect = lower value. (ATP-based viability assays read luminescence as a measure of living cells.)
The nature of assay [4]: HUVEC growth inhibition – cell-based, human, primary screen (AID 575;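 active = viability at or below 30% in both replicate assays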;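 also: 100% = median of untreated cell wells with 0.1% DMSO on each plate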). The settings on record: HUVEC proliferation, CellTiter-Glo luminescence, 72 h; at 10 µM; stronger effect = lower value.
Assay [5] in a line: growth inhibitors of H69AR lung tumor, primary screen, human, duplicate replicates (AID 580;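 active = viability at or under a set limit in both replicates, limit being median viability minus 3 SD, cut at about 48% in these data, passing the limit was not always enough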;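 also: 100% = mean luminescence of untreated wells and 0% = no signal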). The settings on record: H69AR lung tumor cells viability, ATP luminescence, 72 h; at 10 µM; stronger effect = lower value.
Assay [6] in a line: reversal of MRP1-mediated doxorubicin resistance, pilot screen, H69AR cells, doxorubicin co-treatment (AID 601;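 active = viability loss from added drug above about 55%, and viability with drug at most 40%, in both replicates, limit read from the data, passing the limit was not always enough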). The settings on record: CellTiter-Glo, 72 h, at 10 µM; for differential viability (reversal): stronger effect = higher value.
The nature of assay [7]: 384-well plate pilot, post-Golgi transport modulator project, inhibition of yeast transport mutant growth (AID 636; in the data active = inhibition above about 31%). The conditions noted are these: absorbance 615 nm, about 18 h, stronger effect = higher value.
A short description of assay [8]: growth suppression of yeast trafficking mutant, preliminary HTS, modulators of trafficking downstream of Golgi apparatus project, 1536-format plate, OD 615 nm (AID 637; in the data active = inhibition above about 30%). The conditions noted are these: yeast transport mutant growth, absorbance 615 nm, 18 h; stronger effect = higher value.
Assay [9] in a line: OD615 S. cerevisiae growth inhibition, permissive medium, pilot counter-assay, permissive growth control for S. cerevisiae lifespan shortening project (AID 705;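 active = growth inhibition above 25% in both replicates, a cutoff set 3 SD above the mean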). The settings on record: OD615, 24 h, at 10 µM, stronger effect = higher value.
A short description of assay [10]: Restrictive medium S. cerevisiae growth inhibition, OD615, pilot screen of yeast lifespan reduction project, restrictive growth control (AID 706;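 active = growth inhibition above a set limit, 3 SD over mean compound inhibition, in both replicates, cut at about 43% in these data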;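 also: modified DeaD lifespan yeast strain shifted to restrictive glucose medium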). The settings on record: OD615, 48 h, at 10 µM, stronger effect = higher value.
A short description of assay [11]: viability gain of MRP-1-high H69AR cells under doxorubicin, pilot screen, MRP-1 activator project, CellTiter-Glo, duplicate (AID 807;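 active = viability increase at or above a cutoff of the median across tested compounds plus 3 SD, cut at about 8.5% in these data, passing the limit was not always enough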;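 also: compound pretreatment 18-22 h then 72 h combined with doxorubicin; 0% = doxorubicin alone and 100% = vehicle without doxorubicin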). The conditions noted are these: H69AR viability with doxorubicin, CellTiter-Glo luminescence; at 10 µM; stronger effect = higher value.
A short description of assay [12]: growth suppression of beta-catenin knockout HCT116, pilot screen, human colon tumor cells (AID 823;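 active = cell viability at or below a set limit in both duplicate runs, the limit being the all-compound median minus 4 SD, cut at about 23% in these data, passing the limit was not always enough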;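 also: 0% = wells killed by 20 µM Hyamine and 100% = untreated DMSO cell wells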). The conditions noted are these: CellTiter-Glo, 60 h, at 10 µM, stronger effect = lower value.
Assay [13] in a line: growth suppression of PTEN-deleted HCT116, pilot screen, cell-based, HCT116 clonal line, CellTiter-Glo (AID 824;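 active = viability at or below 27.92% in each of two runs, the all-compound median minus 4 SD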;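 also: 0% = 20 µM Hyamine control and 100% = vehicle cell control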). The settings on record: 60 h, at 10 µM, stronger effect = lower value.
A short description of assay [14]: inhibitors of the yeast RAM network, pilot screen, dse1pr::URA3 reporter, 5-FOA selection (AID 869;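 active = inhibition over a set limit, the all-compound mean plus 3 SD, in both replicate runs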;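 also: 0% = DMSO wells with no growth and 100% = 10 µM 1-NA-PP1 with full growth; RAM network block rescues cells from 5-FOA so hits raise OD615 growth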). The conditions noted are these: S. cerevisiae dse1pr::URA3 5-FOA growth, OD615, 2 d; at 10 µM; stronger effect = higher value; strain carries analog-sensitive mutant Cbk1 kinase.
The nature of assay [15]: RAM signaling pathway blockade in yeast – S. cerevisiae, Pdr1DBD-CYC8 efflux-inhibited sensitized strain, primary screen (AID 1298;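 active = RAM network inhibition above 8.4% in each of two replicates, 3 SD over the compound average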;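 also: 0% = DMSO untreated cells without growth and 100% = 10 µM 1-NA-PP1 full growth; higher means more yeast growth rescued from 5-FOA killing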). The conditions noted are these: S. cerevisiae cbk1-as DSE1-URA3 strain, 5-FOA growth OD615, 2 d; at 50 µM; stronger effect = higher value.
Setting [16] is: H69AR cells + 2 uM doxorubicin, measured here: viability with 2 uM doxorubicin, stronger effect = lower value.
Where [17] appears, read: H69AR cells, compound alone cytotoxicity.

As to `Cc1cc(C)cc(N(CC(=O)NC2CCC(C)CC2)S(=O)(=O)c2c(C)noc2C)c1` (stereo not given), the viability (commonly a read-out of living cells in per cent, often relative to untreated cells) in assay [1] was 104%; in assay [3], 104% (inactive); in assay [4] it was 94% (inactive); in assay [5], 88.1% (inactive); in assay [6] (setting [16]) it was 83.8%; in assay [6] (setting [17]), 88.1%. The viability was 97.5% (inactive) in assay [12] and 94.9% (inactive) in assay [13]. Moreover, the Her2 level in assay [2] is 101% (inactive). In addition, the differential viability (reversal) in assay [6] (H69AR cells + 2 uM doxorubicin) is 4.2% (inactive). The figures for the inhibition in assay [7], in assay [8] and in [14] were -3.59% (inactive), -5.67% (inactive) and 2.36% (inactive), respectively. Also, the growth inhibition is -23.2% (inactive) in assay [9] and -18.5% (inactive) in assay [10]. The viability increase in assay [11] was -1.82% (inactive). The RAM network inhibition in [15] is 11.3% (inactive).
Regarding `CCCC(=O)C1=C(N(C)c2ccccc2)CC(C)(C)C(C(=O)OC)C1=O` (stereo not given), the viability in [1] was 95%; in [3], 95% (inactive); in assay [4] it was 97.9% (inactive); in [5] it was 94.4% (inactive); in [6] (setting [16]), 93.2%; in assay [6] (setting [17]), 94.4%. The viability is 93.7% (inactive) in assay [12] and 92.9% (inactive) in assay [13]. Further, the Her2 level in assay [2] is 81% (inactive). Further, the differential viability (reversal) in [6] (H69AR cells + 2 uM doxorubicin) is 1.22% (inactive). The inhibition (in general, the drop in the measured response relative to a control, in per cent) was -2.47% (inactive) in assay [7], -2.83% (inactive) in assay [8] and -0.705% (inactive) in assay [14]. In addition, the results for the growth inhibition in assay [9] and in assay [10] were -1.78% (inactive) and -2.86% (inactive), respectively. The viability increase in [11] was -3.32% (inactive). Also, the RAM network inhibition in assay [15] is 0.26% (inactive).
As to `N#Cc1ccc(-c2csc(NC(=O)C3CC3)n2)cc1`, the viability was 95.5% in assay [1]; 95.5% (inactive) in assay [3]; 109% (inactive) in assay [4]; 91.9% (inactive) in [5]; 85.1% in [6] (setting [16]); 91.9% in [6] (setting [17]). In addition, the viability was 103% (inactive) in assay [12] and 88.9% (inactive) in [13]. In assay [2], the Her2 level was 91% (inactive). The differential viability (reversal) in [6] (H69AR cells + 2 uM doxorubicin) was 6.75% (inactive). In addition, the inhibition in assay [7] was -2.93% (inactive); in [8], 0.16% (inactive); in assay [14], 2.53% (inactive). Besides, the results for the growth inhibition in assay [9] and in [10] were -18.1% (inactive) and -2.02% (inactive), respectively. For the same molecule, the viability increase in assay [11] was 3.47% (inactive). In addition, in assay [15], the RAM network inhibition was 4.29% (inactive).
On to `COCCn1cc(C(=O)c2ccccc2OCC(=O)Nc2cc(C)on2)cc(C#N)c1=O`, for which the viability in assay [1] is 82.5%; in assay [3], 82.5% (inactive); in [4], 89% (inactive); in [5], 108% (inactive); in assay [6] (setting [16]), 102%; in assay [6] (setting [17]) it was 108%. For the same molecule, the viability was 92.9% (inactive) in assay [12] and 99.5% (inactive) in assay [13]. For the same molecule, the Her2 level in assay [2] is 115% (inactive). For the same molecule, in assay [6] (H69AR cells + 2 uM doxorubicin), the differential viability (reversal) is 6.63% (inactive). Further, the inhibition is -2.76% (inactive) in assay [7], -1.17% (inactive) in [8] and 1.68% (inactive) in [14]. In addition, the growth inhibition was -25.8% (inactive) in assay [9] and -14% (inactive) in assay [10]. The viability increase in assay [11] is -0.5% (inactive). Also, in assay [15], the RAM network inhibition is 3.2% (inactive).
As for `CCc1nc2sc(C)c(C)c2c(=O)n1CCO`, the viability is 106% in assay [1]; 106% (inactive) in [3]; 104% (inactive) in assay [4]; 94.7% (inactive) in assay [5]; 90.6% in [6] (setting [16]); 94.7% in [6] (setting [17]). Also, the viability in assay [12] is 104% (inactive); in assay [13] it was 102% (inactive). The Her2 level in [2] is 85% (inactive). The differential viability (reversal) in assay [6] (H69AR cells + 2 uM doxorubicin) is 4.12% (inactive). The results for the inhibition in [7], in assay [8] and in assay [14] were -6.23% (inactive), -3.67% (inactive) and 0.35% (inactive), respectively. Also, the growth inhibition in assay [9] was -1.03% (inactive); in assay [10], 0.805% (inactive). In [11], the viability increase is -1.82% (inactive). Moreover, in [15], the RAM network inhibition is 2.87% (inactive).
